SMILES strings stand for the structures. Inconclusive results are not listed. Calls of active or inactive are those of the source. How the source made its calls: active means hit-call score of the fitted dose curve at least 0.9, where 1 is the maximum; inconclusive means response in the unintended direction; inactive means score below 0.9.

The nature of the assay: CCTE_Harrill_HTTr_CellCount_MCF7: CCTE's Cell Proliferation Assessment for the High-Throughput Transcriptomics (HTTr) Platform, Harrill Lab (AID 2284012).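 Further: cells exposed to compound for six hours; intended direction is loss of nuclei count meaning fewer cells.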 The source says: This is a cell-based assay that evaluates cell viability and cell growth using high content imaging to count the number of Hoechst-labeled nuclei that are present in an assay well in 384-well format.This is a cell-based assay that evaluates cell viability and cell growth in MCF-7 cells. This was part of a full screening experiment. High content imaging is used to count the number of Hoechst-labeled nuclei that are present in an assay well in 384-well format.The assay component endpoint CCTE_Harrill_HTTr_CellCount_MCF7 was analyzed with bidirectional fitting relation to DMSO as the negative control and baseline of activity. Using a type of viability reporter, loss-of-signal activity can be used to understand changes in cell count. To generalize the intended target to other relatable targets, this assay endpoint is annotated to cell cycle, where the subfamily is cell count.
Chemicals were tested in MCF7 cells in an eight point dilution series with a six hour exposure duration.
Take `CC1(C)C(C=C(Cl)Cl)C1C(=O)OC(C#N)c1cccc(Oc2ccccc2)c1` (centres undefined): the molecule was called inactive.

Regarding `CC1(C)C(C(=O)OC(C#N)c2cccc(Oc3ccccc3)c2)C1(C)C` (centres undefined), the molecule was called inactive.

Turning to `Nc1c(Cl)c(Cl)nc(C(=O)O)c1Cl`, the result was inactive.

Turning to `CC(C)Oc1cccc(NC(=O)c2ccccc2C(F)(F)F)c1`, the call was inactive.

With `CS(=O)(=O)c1ccc(C(=O)C2C(=O)CCCC2=O)c([N+](=O)[O-])c1`, the molecule was called inactive.

On to `C=CCOC(=O)C(C)(C)OC(=O)c1cc(-n2c(=O)cc(C(F)(F)F)n(C)c2=O)ccc1Cl`, for which the molecule was classed as inactive.

For `CC(C)(C)C(=O)C(Oc1ccc(Cl)cc1)n1cncn1` (centres undefined), the result was inactive.

Turning to `CCOc1nc(C(Cl)(Cl)Cl)ns1`, the molecule was called inactive.

Turning to `COC(=O)NC(=S)Nc1ccccc1NC(=S)NC(=O)OC`, the molecule was called inactive.

With `CCOP(=S)(OCC)Oc1nc(Cl)n(C(C)C)n1`, the call was inactive.

For `Nc1c(Cl)c(F)nc(OCC(=O)O)c1Cl`, the call was inactive.

For the molecule `Clc1cccc(C(Cl)(Cl)Cl)n1`, the call was inactive.

Take `CCCCOCN(C(=O)CCl)c1c(CC)cccc1CC`: the molecule was classed as inactive.

Turning to `CCNP(=S)(OC)O/C(C)=C/C(=O)OC(C)C` (centres undefined), the molecule was called inactive.

Take `CN/C(=N\[N+](=O)[O-])NCc1cnc(Cl)s1`: the molecule was classed as inactive.

As to `CCC(C)n1c(=O)[nH]c(C)c(Br)c1=O` (centres undefined), the outcome was inactive.

Consider `O=C(Nc1ccccc1-c1ccc(Cl)cc1)c1cccnc1Cl`, for which the result was inactive.

On to `Cc1ccc(N=CN(C)C=Nc2ccc(C)cc2C)c(C)c1`, for which the call was inactive.

Consider `CCNC(=O)NC(=O)C(C#N)=NOC`, for which the outcome was inactive.

On to `CS(=O)(=O)c1cc(C(F)(F)F)ccc1C(=O)c1cnoc1C1CC1`, for which the molecule was called inactive.

Take `O=C1C2CC=CCC2C(=O)N1SC(Cl)(Cl)Cl` (centres undefined): the molecule was called inactive.

Regarding `CCN(CC)c1nc(C)cc(OP(=S)(OC)OC)n1`, the call was inactive.

Consider `Cc1c(COC(=O)[C@@H]2[C@H](/C=C(\Cl)C(F)(F)F)C2(C)C)cccc1-c1ccccc1`, for which the outcome was inactive.

`Cc1cnc(C2=NC(C)(C(C)C)C(=O)N2)c(C(=O)O)c1` (centres undefined): the call was inactive.

Take `CCCCC(O)(Cn1cncn1)c1ccc(Cl)cc1Cl` (centres undefined): the molecule was called inactive.

As for `Cn1c(-c2ccccc2)cc(-c2ccccc2)[n+]1C`, the result was inactive.

Consider `CC(C)N1C(=O)N(c2ccccc2)CSC1=NC(C)(C)C`, for which the molecule was classed as inactive.

On to `COC(=O)N(C(=O)N1CO[C@@]2(C(=O)OC)Cc3cc(Cl)ccc3C2=N1)c1ccc(OC(F)(F)F)cc1`, for which the molecule was called inactive.

As to `CCCCC(C#N)(Cn1cncn1)c1ccc(Cl)cc1` (centres undefined), the molecule was called inactive.

For the molecule `COC(=O)c1c(C(F)F)nc(C(F)(F)F)c(C2=NCCS2)c1CC(C)C`, the call was inactive.

Consider `CCOP(=O)(OCC)Oc1nc(Cl)c(Cl)cc1Cl`, for which the call was inactive.

Turning to `COP(=S)(OC)SCn1nnc2ccccc2c1=O`, the outcome was inactive.

On to `COC(=O)NS(=O)(=O)c1ccc(N)cc1`, for which the result was inactive.

In the case of `OC(c1ccc(Cl)cc1)(c1ccc(Cl)cc1)C(Cl)(Cl)Cl`, the result was inactive.

Turning to `CC(C)N1C(=O)c2ccccc2NS1(=O)=O`, the result was inactive.

As for `Clc1nc(Cl)nc(Nc2ccccc2Cl)n1`, the result was inactive.

As for `CO/N=C(/C1=NOCCO1)c1ccccc1Oc1ncnc(Oc2ccccc2Cl)c1F`, the molecule was called inactive.

In the case of `CCCN(CC)CC1COC2(CCC(C(C)(C)C)CC2)O1` (centres undefined), the outcome was inactive.

Turning to `COP(=S)(OC)Oc1ccc([N+](=O)[O-])c(C)c1`, the molecule was classed as inactive.

The values are drawn from PubChem BioAssay (EPA / NIEHS).
